Test results as given in PubChem BioAssay (Tox21).
Inconclusive results are not listed. Entries that show only a call come without a potency. Activity calls are given as the source filed them. Unless noted, the call rests on the fitted dose curve; in most records, active means well fitted cell-killing curve with a large enough effect in the repeat runs; inconclusive means weak or mixed curves, or effect the other way; inactive means no such curve, though single readings can be large or run the other way.

Test: qHTS assay to identify small molecule agonists of the vitamin D receptor (VDR) signaling pathway - cell viability counter screen (AID 743224); further: nearly all actives have a fitted effect of over 50% in size
Conditions: VDR-bla HEK293T viability, CellTiter-Glo luminescence, 16 h; series mostly up to 62.6 µM
Method in brief: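 VDR-bla cell line, quantitative HTS format; 16 h compound incubation (37C, 5% CO2); ATP-based CellTiter-Glo luminescence measured in the reporter assay wells.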

Structure (SMILES) | Potency
CNc1cnn(-c2cccc(C(F)(F)F)c2)c(=O)c1Cl | inactive
CNC(=O)O/N=C/C(C)(C)S(C)(=O)=O | inactive
CNC(=O)O/N=C(\SC)C(=O)N(C)C | inactive
COC(C)(C)CCCC(C)C/C=C/C(C)=C/C(=O)OC(C)C (stereo unspecified) | inactive
CN(C)NC(=O)CCC(=O)O | inactive
CN(C)C(=O)Cl | inactive
COP(=S)(OC)SCN1C(=O)c2ccccc2C1=O | inactive
COc1cc(-c2ccc(N)c(OC)c2)ccc1N | inactive
COP(=S)(OC)Oc1ccc(SC)c(C)c1 | inactive
O=C(O)COc1ccccc1 | inactive
O=C(O)C(Br)Br | inactive
CCNc1nc(Cl)nc(NC(C)C)n1 | inactive

Test: qHTS assay to identify small molecule antagonists of the vitamin D receptor (VDR) signaling pathway - cell viability counter screen (AID 743225); further: nearly all actives have a fitted effect of over 50% in size
Conditions: VDR-bla HEK293T viability, CellTiter-Glo luminescence, 16 h; series mostly up to 61 µM
Method in brief: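 VDR-UAS-bla HEK 293T cells were plated and incubated 4 h at 37C, then dosed with compound plus 3 nM (final) 1-alpha,25-dihydroxyvitamin D3 for 16 h. After the 2 h beta-lactamase read, viability in the same wells was read as CellTiter-Glo luminescence after 30 min at room temperature.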

Structure (SMILES) | outcome
c1ccc2c(c1)CCCC2 | inactive
CNC(=O)O/N=C/C(C)(C)S(C)(=O)=O | inactive
COC(C)(C)CCCC(C)C/C=C/C(C)=C/C(=O)OC(C)C (stereo unspecified) | inactive
CN(C)C(=O)Nc1cccc(C(F)(F)F)c1 | inactive
CN(C)NC(=O)CCC(=O)O | inactive
COP(=S)(OC)SCN1C(=O)c2ccccc2C1=O | inactive
COc1cc(-c2ccc(N)c(OC)c2)ccc1N | inactive
N#CN=C(N)N | inactive
O=S(=O)(O)OOS(=O)(=O)O | inactive
ClC(Cl)c1ccccc1 | inactive
CCOc1ccc(N)cc1 | inactive
ClCCOCCCl | inactive
CC(C)(C)C(=O)CCl | inactive
C=CC(=O)OCC(CC)CCCC (stereo unspecified) | inactive
CCNc1nc(Cl)nc(NC(C)C)n1 | inactive
Oc1c(Br)cc(Br)cc1Br | inactive
CCCCCCCCCCCCCCCCCC(=O)O | inactive
OC[C@@H](O)[C@H]1O[C@@H]2O[C@H](C(Cl)(Cl)Cl)O[C@@H]2[C@H]1O | inactive

Test: qHTS assay to identify small molecule agonists of the NFkB signaling pathway (AID 1159509; active means well fitted curve in the direction sought with a large enough effect in the signal ratio in the repeat runs, not every such curve was filed as active; the % refers to the signal ratio)
Conditions: NFkB-bla ME-180 cells, beta-lactamase FRET ratio, 5 h; series mostly up to 61 µM
Method in brief: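 NFkB-bla ME-180 cells carry a beta-lactamase reporter under an NF-kB response element. They were plated overnight, then exposed to compounds for 5 h at 37 C. Read-out is LiveBLAzer FRET after 1.5 hr at room temperature (405 nm excitation; 460/530 nm emission).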

Structure (SMILES) | outcome
c1ccc2c(c1)CCCC2 | inactive
CNc1cnn(-c2cccc(C(F)(F)F)c2)c(=O)c1Cl | inactive
CNC(=O)O/N=C/C(C)(C)S(C)(=O)=O | inactive
Nc1cccc(Cl)c1 | inactive
CNC(=O)O/N=C(\SC)C(=O)N(C)C | inactive
COC(C)(C)CCCC(C)C/C=C/C(C)=C/C(=O)OC(C)C (stereo unspecified) | inactive
CN(C)C(=O)Nc1cccc(C(F)(F)F)c1 | inactive
CN(C)NC(=O)CCC(=O)O | inactive
CN(C)C(=O)Cl | inactive
Clc1cnc(Oc2ccc(Oc3ncc(Cl)cc3Cl)cc2)c(Cl)c1 | inactive
COP(=S)(OC)SCN1C(=O)c2ccccc2C1=O | inactive
COc1cc(-c2ccc(N)c(OC)c2)ccc1N | inactive
N#CN=C(N)N | inactive
O=S(=O)(O)OOS(=O)(=O)O | inactive
ClC(Cl)c1ccccc1 | inactive
Cc1cc(Cl)ccc1OC(C)C(=O)O (stereo unspecified) | inactive

Structure (SMILES) | outcome
COP(=S)(OC)Oc1ccc(SC)c(C)c1 | inactive
CCOc1ccc(N)cc1 | inactive
O=C(O)COc1ccccc1 | inactive
ClCCOCCCl | inactive
CC(C)(C)C(=O)CCl | inactive
O=C(O)C(Br)Br | inactive
C=CC(=O)OCC(CC)CCCC (stereo unspecified) | inactive
C/C=C/c1ccc2c(c1)OCO2 | inactive
CCNc1nc(Cl)nc(NC(C)C)n1 | inactive
Oc1c(Br)cc(Br)cc1Br | inactive
CN1C(=O)CCS(=O)(=O)C1c1ccc(Cl)cc1 (stereo unspecified) | inactive
CC(C)CCCCCCOC(=O)c1ccccc1C(=O)OCCCCCCC(C)C | inactive
CCCCCCCCCCCCCCCCCC(=O)O | inactive
COS(=O)(=O)OC | inactive
OC[C@@H](O)[C@H]1O[C@@H]2O[C@H](C(Cl)(Cl)Cl)O[C@@H]2[C@H]1O | inactive
